In PubChem BioAssay (NCI):
The panel holds about 83,000 compounds, 20% with a hit somewhere; the sample as a whole holds those more often.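 The endpoint reported here, percent growth, reads 100 for growth as untreated, 0 for no net growth and -100 for all cells dead.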 Activity calls are given as the source filed them. The calls were made as follows: active = growth percent below 10; inactive = the rest.

Experiments:
Experiment in all cases: NCI-60 one-dose screen, 48 h (100 = growth as untreated, 0 = no growth, -100 = all killed)
Settings in all cases: 10 µM unless noted
HT29 colon = system: HT29 colon
SNB-75 CNS = system: SNB-75 CNS
SNB-19 CNS = system: SNB-19 CNS
U251 CNS = system: U251 CNS
PC-3 prostate = system: PC-3 prostate
SK-MEL-5 melanoma = system: SK-MEL-5 melanoma
UACC-62 melanoma = system: UACC-62 melanoma
LOX IMVI melanoma = system: LOX IMVI melanoma
SK-MEL-28 melanoma = system: SK-MEL-28 melanoma
EKVX NSCLC = system: EKVX NSCLC
SN12C renal = system: SN12C renal
UO-31 renal = system: UO-31 renal
TK-10 renal = system: TK-10 renal
ACHN renal = system: ACHN renal
CAKI-1 renal = system: CAKI-1 renal
A498 renal = system: A498 renal
MOLT-4 leukemia = system: MOLT-4 leukemia
SK-MEL-2 melanoma = system: SK-MEL-2 melanoma
CCRF-CEM leukemia = system: CCRF-CEM leukemia

Measured: growth

Cc1[nH]n(-c2cccc(Cl)c2)c(=O)c1/C=C1\C=c2ccccc2=CC1=O
active: SNB-75 CNS -5.52% | U251 CNS -10.7% | SK-MEL-5 melanoma -82.5% | LOX IMVI melanoma -79.4% | ACHN renal -36.1%
inactive: HT29 colon 13.5% | SNB-19 CNS 31.4% | PC-3 prostate 33% | UACC-62 melanoma 82.7% | SK-MEL-28 melanoma 51.1% | EKVX NSCLC 51.3% | SN12C renal 23.6% | UO-31 renal 66.6% | TK-10 renal 17.2% | CAKI-1 renal 35% | A498 renal 107% | MOLT-4 leukemia 44.2%

O=C(Nc1cc(Cl)cc(Cl)c1)Oc1c(Cl)c(Cl)c(Cl)c(Cl)c1Cl
inactive: HT29 colon 73.2% | SNB-75 CNS 71.3% | SNB-19 CNS 66.1% | U251 CNS 62.9% | PC-3 prostate 42.2% | SK-MEL-5 melanoma 41.5% | UACC-62 melanoma 65.7% | LOX IMVI melanoma 72.5% | SK-MEL-28 melanoma 84.8% | SK-MEL-2 melanoma 64% | EKVX NSCLC 64.2% | SN12C renal 71.2% | UO-31 renal 58.4% | TK-10 renal 113% | ACHN renal 65.8% | CAKI-1 renal 68.1% | A498 renal 19.6% | CCRF-CEM leukemia 47.7% | MOLT-4 leukemia 63.5%

CC(C)c1ccc2c(c1)CC[C@H]1[C@](C)(C(=O)OCC#CCN3CCCC3)CCC[C@]21C
inactive: HT29 colon 36.8% | SNB-75 CNS 88.6% | SNB-19 CNS 86.8% | U251 CNS 69.2% | PC-3 prostate 61.9% | SK-MEL-5 melanoma 64.7% | UACC-62 melanoma 55.4% | LOX IMVI melanoma 91.1% | SK-MEL-28 melanoma 76% | SK-MEL-2 melanoma 103% | SN12C renal 71.5% | UO-31 renal 60.7% | TK-10 renal 98.6% | ACHN renal 86.2% | CAKI-1 renal 94.5% | A498 renal 105% | MOLT-4 leukemia 72.7%
active: CCRF-CEM leukemia 6.39%

CCOC(=O)CC[C@H](NC(=O)c1ccc(N(C)Cc2cnc3nc(N)nc(N)c3n2)c2ccccc12)C(=O)OCC
inactive: HT29 colon 12.5% | SNB-75 CNS 76% | SNB-19 CNS 33.7% | U251 CNS 33% | PC-3 prostate 24.3% | SK-MEL-5 melanoma 23.4% | UACC-62 melanoma 18.5% | LOX IMVI melanoma 17.6% | SK-MEL-28 melanoma 47.8% | SK-MEL-2 melanoma 51.9% | EKVX NSCLC 75.2% | SN12C renal 35.6% | UO-31 renal 20.9% | TK-10 renal 43.8% | ACHN renal 25% | CAKI-1 renal 24.1% | A498 renal 35.1% | CCRF-CEM leukemia 10.5% | MOLT-4 leukemia 24.8%

CN(C)CCCC1(c2ccc(F)cc2)OCc2cc(-c3csc4ccccc34)ccc21 (stereo not drawn)
inactive: SNB-75 CNS 29.7% | PC-3 prostate 30% | SK-MEL-2 melanoma 62.6% | EKVX NSCLC 55.3% | SN12C renal 39.7% | TK-10 renal 62.1%
active: HT29 colon -29.2% | SNB-19 CNS -35.6% | U251 CNS -57.1% | SK-MEL-5 melanoma -45.7% | UACC-62 melanoma -86.3% | LOX IMVI melanoma -97.9% | SK-MEL-28 melanoma -84% | UO-31 renal 2.29% | ACHN renal 0.407% | CAKI-1 renal 4.7% | CCRF-CEM leukemia -14.3% | MOLT-4 leukemia -15.6%

COc1cc2c3c(c4c5ccccc5[nH]c4c2c(OC)c1OC)C(=O)N(CCN1CCCCC1)C3=O
inactive: SNB-19 CNS 30.1% | PC-3 prostate 31.3% | SK-MEL-5 melanoma 31.7% | UACC-62 melanoma 48.4% | SK-MEL-28 melanoma 52.2% | SK-MEL-2 melanoma 49.4% | EKVX NSCLC 35.1% | SN12C renal 12.6% | UO-31 renal 16.1% | A498 renal 42.4% | MOLT-4 leukemia 12.9%
active: HT29 colon -39.6% | U251 CNS -60.3% | LOX IMVI melanoma -92% | TK-10 renal -76.6% | ACHN renal -40.4% | CAKI-1 renal -49% | CCRF-CEM leukemia 3.38%

CCOC(=O)c1nnn(Cc2cc(=O)oc3ccc(O)cc23)c1C
inactive: HT29 colon 103% | SNB-75 CNS 93.4% | SNB-19 CNS 96% | U251 CNS 105% | PC-3 prostate 95.2% | SK-MEL-5 melanoma 104% | UACC-62 melanoma 95.9% | LOX IMVI melanoma 99.9% | SK-MEL-28 melanoma 107% | SK-MEL-2 melanoma 111% | EKVX NSCLC 105% | SN12C renal 96.2% | UO-31 renal 91.8% | TK-10 renal 101% | ACHN renal 105% | CAKI-1 renal 96.7% | A498 renal 101% | CCRF-CEM leukemia 82.9% | MOLT-4 leukemia 100%

O=c1cc(CNc2cc(F)cc(F)c2)c2ccc(I)cc2[nH]1
active: HT29 colon 8.99% | SNB-75 CNS -9.56% | A498 renal 3.87%
inactive: SNB-19 CNS 49.8% | U251 CNS 31.8% | PC-3 prostate 26.7% | SK-MEL-5 melanoma 18.5% | UACC-62 melanoma 36.7% | LOX IMVI melanoma 41% | SK-MEL-28 melanoma 64% | SK-MEL-2 melanoma 39.2% | EKVX NSCLC 44% | SN12C renal 51.7% | UO-31 renal 39.7% | TK-10 renal 53.3% | ACHN renal 36.3% | CAKI-1 renal 26.6% | CCRF-CEM leukemia 14.8% | MOLT-4 leukemia 28.1%

CN(C)C1CN(C(=O)c2cc(-c3ccc4ncnc(N5CCc6cc(F)c(Cl)cc65)c4c3)cnc2N)C1
active: SNB-75 CNS -27% | PC-3 prostate 7.13% | SK-MEL-5 melanoma -20.8% | UACC-62 melanoma -19.7% | LOX IMVI melanoma 7.5% | SK-MEL-28 melanoma 8.13% | SK-MEL-2 melanoma -11.5% | UO-31 renal 7.34% | TK-10 renal 5.66% | CAKI-1 renal 0.593% | A498 renal -78.2% | MOLT-4 leukemia 4.86%
inactive: HT29 colon 14.8% | SNB-19 CNS 23.5% | U251 CNS 25% | EKVX NSCLC 10.1% | SN12C renal 11.1% | ACHN renal 10.8% | CCRF-CEM leukemia 15.7%

CCCOC(=O)Nc1nc2ccc(SCC)cc2s1
inactive: HT29 colon 31.3% | SNB-75 CNS 90.5% | SNB-19 CNS 84.5% | U251 CNS 85% | PC-3 prostate 80.8% | SK-MEL-5 melanoma 83.6% | UACC-62 melanoma 61.2% | LOX IMVI melanoma 71.1% | SK-MEL-28 melanoma 85.9% | SK-MEL-2 melanoma 76.2% | EKVX NSCLC 94.3% | SN12C renal 89.6% | UO-31 renal 90.7% | ACHN renal 107% | A498 renal 70.7% | CCRF-CEM leukemia 72.1% | MOLT-4 leukemia 72.9%

COC1C(O)CC(OC2CC(OC3CC(O[C@@H]4C(=O)c5c(cc6cc(OC7CC(OC8CC(O)C(O)C(C)O8)C(O)C(C)O7)c(C)c(O)c6c5O)CC4[C@H](OC)[C@@H](O)C(C)=O)OC(C)C3O)OC(C)C2O)OC1C (stereo partly drawn)
active: HT29 colon -16.9% | SNB-75 CNS -17.6% | U251 CNS 7.11% | SK-MEL-5 melanoma -65.2% | UACC-62 melanoma -20.9% | LOX IMVI melanoma -25.2% | SK-MEL-28 melanoma -13.9% | SK-MEL-2 melanoma -37.7% | UO-31 renal 0.176% | TK-10 renal -1.06% | ACHN renal 0.949% | A498 renal -78.8% | MOLT-4 leukemia -2.23%
inactive: SNB-19 CNS 16.4% | EKVX NSCLC 19.8% | SN12C renal 17% | CAKI-1 renal 29.3% | CCRF-CEM leukemia 16.6%

O=C1O[C@@H](c2ccccc2Cl)[C@@H]2c3cc4c(cc3CCN12)OCO4
inactive: HT29 colon 86.4% | SNB-75 CNS 91.7% | SNB-19 CNS 99.4% | U251 CNS 86% | PC-3 prostate 87.7% | SK-MEL-5 melanoma 96.6% | UACC-62 melanoma 78.7% | LOX IMVI melanoma 99.5% | SK-MEL-28 melanoma 118% | SK-MEL-2 melanoma 91.7% | EKVX NSCLC 101% | SN12C renal 103% | UO-31 renal 74.6% | TK-10 renal 89.1% | ACHN renal 105% | A498 renal 82.8% | CCRF-CEM leukemia 105% | MOLT-4 leukemia 90.5%

O=C1CCC(C(=O)N/N=C/c2cc(F)ccc2F)N1 (stereo not drawn)
inactive: HT29 colon 106% | SNB-75 CNS 80.7% | SNB-19 CNS 98.9% | U251 CNS 98% | PC-3 prostate 95.8% | SK-MEL-5 melanoma 100% | UACC-62 melanoma 98.1% | LOX IMVI melanoma 95.1% | SK-MEL-28 melanoma 108% | SK-MEL-2 melanoma 97.8% | EKVX NSCLC 100% | SN12C renal 96.6% | UO-31 renal 92.4% | TK-10 renal 104% | ACHN renal 100% | CAKI-1 renal 98% | A498 renal 106% | CCRF-CEM leukemia 103% | MOLT-4 leukemia 101%

CCN(CC)C(=O)CC1=C(C)/C(=C/c2[nH]c(-c3ccc[nH]3)cc2OC)N=C1C
active: PC-3 prostate 3.87% | SK-MEL-5 melanoma -59.3% | UACC-62 melanoma -51.8% | LOX IMVI melanoma -58.8% | SK-MEL-2 melanoma -36.1% | UO-31 renal -59.3% | ACHN renal 1.61% | CAKI-1 renal -8.05%
inactive: HT29 colon 12.4% | SNB-19 CNS 42.4% | U251 CNS 23.9% | SK-MEL-28 melanoma 25.6% | EKVX NSCLC 32.7% | SN12C renal 29.1% | TK-10 renal 28.2% | CCRF-CEM leukemia 25.8% | MOLT-4 leukemia 12.4%

Nc1ccc(-c2ccncc2)cc1NC(=O)N1CCCC1
inactive: HT29 colon 72.9% | SNB-75 CNS 85% | SNB-19 CNS 106% | U251 CNS 89.8% | PC-3 prostate 91.2% | SK-MEL-5 melanoma 99.3% | UACC-62 melanoma 91.7% | LOX IMVI melanoma 112% | SK-MEL-28 melanoma 96.1% | SK-MEL-2 melanoma 87.9% | EKVX NSCLC 104% | SN12C renal 100% | UO-31 renal 88.7% | TK-10 renal 85.2% | ACHN renal 108% | CAKI-1 renal 95% | A498 renal 76.8% | CCRF-CEM leukemia 88.1% | MOLT-4 leukemia 87%

CCCc1cc(=O)oc2c(C(=O)CC(C)C)c(O)c(CC=C(C)C)c(O)c12
active: PC-3 prostate 6.87% | SK-MEL-5 melanoma -45.8% | UACC-62 melanoma -1.35% | A498 renal -16.3%
inactive: HT29 colon 57.3% | SNB-75 CNS 52.6% | SNB-19 CNS 21.5% | U251 CNS 22.5% | LOX IMVI melanoma 33.8% | SK-MEL-28 melanoma 26.3% | SK-MEL-2 melanoma 14.1% | EKVX NSCLC 13.7% | SN12C renal 11.6% | UO-31 renal 20% | TK-10 renal 27.4% | ACHN renal 27.5% | CAKI-1 renal 11.1% | CCRF-CEM leukemia 12.9% | MOLT-4 leukemia 19.1%
